± gives the standard deviation of the averaged measurements. The full ranking holds about 1,600 compounds; the median of “normalized intracellular growth (luminescence, IQM-normalized) in RAW264.7 macrophages” is about 1, and the lowest 2% start at about 0.43. The entries come from a sample that favours the lowest values as a whole.
System: Salmonella enterica serovar Typhimurium SL1344
Assay: normalized intracellular growth (luminescence, IQM-normalized) in RAW264.7 macrophages (fraction of plate interquartile mean); higher = more bacterial growth (less inhibition)
Conditions: 10 µM

`OC[C@@H](O)[C@@H](O)CO` showed a normalized intracellular growth (time point: T3 (3 h)) of 0.947 ± 0.1 and a normalized intracellular growth (time point: Tfinal (~6 h)) of 1.08 ± 0.11.

Compound `COc1ccc(C(=O)c2ccc(C)cc2)c(O)c1` has a normalized intracellular growth (time point: T3 (3 h)) of 1.02 ± 0.028 and a normalized intracellular growth (time point: Tfinal (~6 h)) of 0.926 ± 0.2.

`COc1ccc(Cc2cnc(N)nc2N)cc1OC` gave a normalized intracellular growth (time point: T3 (3 h)) of 0.784 ± 0.028 and a normalized intracellular growth (time point: Tfinal (~6 h)) of 0.17 ± 0.021.

With `CC(=O)N[C@@H]([C@@H](O)[C@H](O)[C@H](O)CO)[C@@H](O)CC(=O)C(=O)O` the normalized intracellular growth (time point: T3 (3 h)) was 1.02 ± 0.058 and the normalized intracellular growth (time point: Tfinal (~6 h)) was 1.06 ± 0.24.

`CC1=C(C(=O)O)N2C(=O)[C@@H](NC(=O)[C@H](N)c3ccccc3)[C@H]2SC1` was tested, and the normalized intracellular growth (time point: T3 (3 h)) was 1.017 ± 0.0017 and the normalized intracellular growth (time point: Tfinal (~6 h)) was 1.07 ± 0.1.

`FCOC(C(F)(F)F)C(F)(F)F` gave a normalized intracellular growth (time point: T3 (3 h)) of 1.01 ± 0.052 and a normalized intracellular growth (time point: Tfinal (~6 h)) of 0.806 ± 0.18.

`CO/N=C1\C[C@]2(C[C@@H]3C[C@@H](C/C=C(\C)C[C@@H](C)/C=C/C=C4\CO[C@@H]5[C@H](O)C(C)=C[C@@H](C(=O)O3)[C@]45O)O2)O[C@H](/C(C)=C/C(C)C)[C@H]1C` was tested, and the normalized intracellular growth (time point: T3 (3 h)) was 0.979 ± 0.022 and the normalized intracellular growth (time point: Tfinal (~6 h)) was 0.831 ± 0.033.

`CCCc1nc(C)c2c(O)nc(-c3cc(S(=O)(=O)N4CCN(CC)CC4)ccc3OCC)nn12` was tested, and the normalized intracellular growth (time point: T3 (3 h)) was 0.997 ± 0.027 and the normalized intracellular growth (time point: Tfinal (~6 h)) was 0.899 ± 0.1.

In the case of `COc1ccc(C(=O)c2ccccc2)c(O)c1`, the normalized intracellular growth (time point: T3 (3 h)) is reported as 0.948 ± 0.07 and the normalized intracellular growth (time point: Tfinal (~6 h)) is reported as 0.417 ± 0.083.

With `O=S(=O)(O)CCSSCCS(=O)(=O)O` the normalized intracellular growth (time point: T3 (3 h)) was 1.02 ± 0.061 and the normalized intracellular growth (time point: Tfinal (~6 h)) was 0.986 ± 0.18.

For `CNC(=O)c1c(I)c(NC(C)=O)c(I)c(C(=O)O)c1I`, the normalized intracellular growth (time point: T3 (3 h)) was 1.01 ± 0.056 and the normalized intracellular growth (time point: Tfinal (~6 h)) was 0.883 ± 0.21.

Work on `CC(=O)OCC(=O)[C@@]1(O)CC[C@H]2[C@@H]3CCC4=CC(=O)C=C[C@]4(C)[C@@]3(Cl)[C@@H](Cl)C[C@@]21C` yielded a normalized intracellular growth (time point: T3 (3 h)) of 0.961 ± 0.062 and a normalized intracellular growth (time point: Tfinal (~6 h)) of 1.13 ± 0.022.

With `CCOC(=S)SSC(=S)OCC` the normalized intracellular growth (time point: T3 (3 h)) was 0.994 ± 0.036 and the normalized intracellular growth (time point: Tfinal (~6 h)) was 0.924 ± 0.067.

`CCCc1nc(C(C)(C)O)c(C(=O)O)n1Cc1ccc(-c2ccccc2-c2nnn[nH]2)cc1` was tested, and the normalized intracellular growth (time point: T3 (3 h)) was 1.027 ± 0.0089 and the normalized intracellular growth (time point: Tfinal (~6 h)) was 1.118 ± 0.0057.

Work on `CCCc1nc(C(C)(C)O)c(C(=O)OCc2oc(=O)oc2C)n1Cc1ccc(-c2ccccc2-c2nnn[nH]2)cc1` yielded a normalized intracellular growth (time point: T3 (3 h)) of 1 ± 0.026 and a normalized intracellular growth (time point: Tfinal (~6 h)) of 0.855 ± 0.39.

With `NC(=O)c1cc[n+](CC2=C(C(=O)O)N3C(=O)[C@@H](NC(=O)[C@@H](c4ccccc4)S(=O)(=O)[O-])[C@H]3SC2)cc1` the normalized intracellular growth (time point: T3 (3 h)) was 0.999 ± 0.056 and the normalized intracellular growth (time point: Tfinal (~6 h)) was 1.05 ± 0.028.

In the case of `N[C@@H](CCC(=O)N[C@@H](CS)C(=O)NCC(=O)O)C(=O)O`, the normalized intracellular growth (time point: T3 (3 h)) is reported as 1.1 ± 0.056 and the normalized intracellular growth (time point: Tfinal (~6 h)) is reported as 0.832 ± 0.11.

`CO/N=C1\CN(c2nc3c(cc2F)c(=O)c(C(=O)O)cn3C2CC2)CC1CN` (configuration not stated) showed a normalized intracellular growth (time point: T3 (3 h)) of 0.967 ± 0.014 and a normalized intracellular growth (time point: Tfinal (~6 h)) of 1.15 ± 0.048.

Work on `COC(=O)/C=C/C(=O)OC` yielded a normalized intracellular growth (time point: T3 (3 h)) of 0.935 ± 0.047 and a normalized intracellular growth (time point: Tfinal (~6 h)) of 0.937 ± 0.028.

`O=C1/C(=C/c2cccs2)CCC/C1=C\c1cccs1` showed a normalized intracellular growth (time point: T3 (3 h)) of 0.973 ± 0.059 and a normalized intracellular growth (time point: Tfinal (~6 h)) of 1.06 ± 0.036.

`CO/N=C(\C(=O)N[C@@H]1C(=O)N2C(C(=O)O)=C(COC(N)=O)CS[C@H]12)c1ccco1` showed a normalized intracellular growth (time point: T3 (3 h)) of 0.994 ± 0.043 and a normalized intracellular growth (time point: Tfinal (~6 h)) of 0.732 ± 0.083.

`C[C@@H]1C[C@H]2[C@@H]3CCC4=CC(=O)C=C[C@]4(C)[C@@]3(F)[C@@H](O)C[C@]2(C)[C@@]1(O)C(=O)CO` was tested, and the normalized intracellular growth (time point: T3 (3 h)) was 1 ± 0.062 and the normalized intracellular growth (time point: Tfinal (~6 h)) was 0.99 ± 0.075.

Compound `C[C@@H]1CN(c2c(F)c(N)c3c(=O)c(C(=O)O)cn(C4CC4)c3c2F)C[C@H](C)N1` has a normalized intracellular growth (time point: T3 (3 h)) of 1.08 ± 0.037 and a normalized intracellular growth (time point: Tfinal (~6 h)) of 0.0132 ± 0.002.

`CC(=O)Nc1ccc(S(=O)(=O)Nc2ccc([N+](=O)[O-])cc2)cc1` was tested, and the normalized intracellular growth (time point: T3 (3 h)) was 0.992 ± 0.038 and the normalized intracellular growth (time point: Tfinal (~6 h)) was 1.03 ± 0.15.

Work on `Cc1c(OCC(F)(F)F)ccnc1C[S@@+]([O-])c1nc2ccccc2[nH]1` yielded a normalized intracellular growth (time point: T3 (3 h)) of 0.98 ± 0.076 and a normalized intracellular growth (time point: Tfinal (~6 h)) of 1.18 ± 0.11.

`CN(C)c1ccc2nc3ccc(=[N+](C)C)cc-3sc2c1` gave a normalized intracellular growth (time point: T3 (3 h)) of 1.29 ± 0.088 and a normalized intracellular growth (time point: Tfinal (~6 h)) of 1.4 ± 0.2.

Compound `CCCCCCCCCc1ccc(OCCOCCOCCOCCOCCOCCOCCOCCOCCO)cc1` has a normalized intracellular growth (time point: T3 (3 h)) of 0.99 ± 0.013 and a normalized intracellular growth (time point: Tfinal (~6 h)) of 1.1 ± 0.048.

Compound `O=C(O)CCC(=O)OC[C@@H](NC(=O)C(Cl)Cl)[C@H](O)c1ccc([N+](=O)[O-])cc1` has a normalized intracellular growth (time point: T3 (3 h)) of 0.927 ± 0.048 and a normalized intracellular growth (time point: Tfinal (~6 h)) of 0.178 ± 0.014.

For `N=C(NCCCCCCNC(=N)NC(=N)Nc1ccc(Cl)cc1)NC(=N)Nc1ccc(Cl)cc1`, the normalized intracellular growth (time point: T3 (3 h)) was 0.912 ± 0.078 and the normalized intracellular growth (time point: Tfinal (~6 h)) was 1.15 ± 0.014.

With `CC(=O)Nc1ccc(S(=O)(=O)c2ccc(NC(C)=O)cc2)cc1` the normalized intracellular growth (time point: T3 (3 h)) was 1.01 ± 0.04 and the normalized intracellular growth (time point: Tfinal (~6 h)) was 0.912 ± 0.062.

`CC(C)NC(=N)NC(=N)Nc1ccc(Cl)cc1` showed a normalized intracellular growth (time point: T3 (3 h)) of 0.664 ± 0.018 and a normalized intracellular growth (time point: Tfinal (~6 h)) of 0.164 ± 0.01.

`C[N+]1(C)[C@@H]2CC[C@H]1C[C@@H](OC(=O)C(O)c1ccccc1)C2` (some centres not stated) gave a normalized intracellular growth (time point: T3 (3 h)) of 0.968 ± 0.056 and a normalized intracellular growth (time point: Tfinal (~6 h)) of 1.06 ± 0.025.

`CS(=O)(=O)c1ccc([C@@H](O)[C@@H](CO)NC(=O)C(Cl)Cl)cc1` gave a normalized intracellular growth (time point: T3 (3 h)) of 0.925 ± 0.07 and a normalized intracellular growth (time point: Tfinal (~6 h)) of 0.767 ± 0.047.

Compound `Cn1nnnc1SCC1=C(C(=O)O)N2C(=O)[C@@H](NC(=O)[C@H](OC=O)c3ccccc3)[C@H]2SC1` has a normalized intracellular growth (time point: T3 (3 h)) of 0.866 ± 0.094 and a normalized intracellular growth (time point: Tfinal (~6 h)) of 0.979 ± 0.024.

`O=C(O)C1=C(CSc2nnnn2CS(=O)(=O)O)CS[C@@H]2[C@H](NC(=O)[C@H](O)c3ccccc3)C(=O)N12` gave a normalized intracellular growth (time point: T3 (3 h)) of 0.979 ± 0.034 and a normalized intracellular growth (time point: Tfinal (~6 h)) of 0.824 ± 0.19.

`O=C(CCCN1CCC(O)(c2ccc(Br)cc2)CC1)c1ccc(F)cc1` was tested, and the normalized intracellular growth (time point: T3 (3 h)) was 0.391 ± 0.23 and the normalized intracellular growth (time point: Tfinal (~6 h)) was 1.28 ± 0.14.

`O=C(N[C@H](CO)[C@H](O)c1ccc([N+](=O)[O-])cc1)C(Cl)Cl` showed a normalized intracellular growth (time point: T3 (3 h)) of 0.927 ± 0.049 and a normalized intracellular growth (time point: Tfinal (~6 h)) of 0.163 ± 0.022.

In the case of `O=C(O)c1cn(C2CC2)c2cc(N3CCNCC3)c(F)cc2c1=O`, the normalized intracellular growth (time point: T3 (3 h)) is reported as 1.14 ± 0.019 and the normalized intracellular growth (time point: Tfinal (~6 h)) is reported as 0.0127 ± 0.00088.

Compound `Nc1ncn([C@@H]2O[C@H](CO)[C@@H](O)[C@H]2O)c(=O)n1` has a normalized intracellular growth (time point: T3 (3 h)) of 0.951 ± 0.029 and a normalized intracellular growth (time point: Tfinal (~6 h)) of 0.154 ± 0.087.

Compound `CCn1cc(C(=O)O)c(=O)c2cc(F)c(N3CCNC(C)C3)c(F)c21` (configuration not stated) has a normalized intracellular growth (time point: T3 (3 h)) of 0.996 ± 0.098 and a normalized intracellular growth (time point: Tfinal (~6 h)) of 0.0187 ± 0.0027.

`COc1cc(/C=C/C(N)=O)cc(OC)c1OC` was tested, and the normalized intracellular growth (time point: T3 (3 h)) was 1.04 ± 0.084 and the normalized intracellular growth (time point: Tfinal (~6 h)) was 1.03 ± 0.12.

— the supplement of paper PMC6331611
